{
  "source": "PubChem BioAssay (Tox21)",
  "note": "Inconclusive results are not listed. A number with no mark means an inactive call. Calls of active or inactive are those of the source. Calls follow the shape of the dose curve; as a rule, active = well fitted cell-killing curve with a large enough effect in the repeat runs; inconclusive = weak or mixed curves, or effect the other way; inactive = flat fitted curve, though single readings scatter. % is scaled to controls: 0 for no effect and ±100 for the full control effect; potency is read from the fitted curve at half-maximal effect.",
  "data": [
    {"assay": "qHTS assay to identify small molecule antagonists of the retinoid acid receptor (RAR) signaling pathway - cell viability counter screen (AID 1159551); also: nearly all actives have a fitted effect of over 35% in size", "settings": "C3RL4 cells viability, ATP luminescence (CellTiter-Glo), 6 h; series mostly up to 92.4 µM; activity change, negative = cytotoxicity: at the top concentration", "source_text": "U.S. Tox21 Program National Center for Advancing Translational Sciences [NCATS] NIH Chemical Genomics Center [NCGC] U.S. Environmental Protection Agency [EPA] National Institutes of Environmental Health Sciences [NIEHS] National Toxicology Program [NTP] U.S. Food and Drug Administration [FDA] Tox21 Assay Overview: All-trans Retinoic acid (atRA) is the potent natural metabolite of retinol and plays an important role in normal embryonic development and maintenance of cellular phenotype in adult animals. atRA is the activating ligand for the retinoic acid receptors (RARs) which form heterodimers with retinoid X receptors (RXRs) on the retinoic acid response element (RARE). Through activation of the RAR/RXRs nuclear receptors, atRA regulates the transcription of a large number of protein-coding genes and regulatory RNAs. Intracellular levels of atRA are controlled by the retinol signaling pathway (RSP) that regulates the biosynthesis and catabolism of atRA to maintain physiological levels. Chemicals that interfere with the RSP can cause abnormal intracellular levels of atRA and therefore are potential developmental toxicants. To assess compounds for the potential adverse effect on embryonic development through interfering with retinol signaling, a cell-based RARE luciferase reporter gene assay was used. C3RL4 cell line (OARSA/CFSAN/FDA, Laurel, MD) was used to screen Tox21 10K compound library for identifying inhibitors of the RSP. Also cytotoxicity was assessed by determining the viability of cells based on the quantitation of ATP.\nTox21 Assay Protocol Summary: C3RL4 cells were seeded at 1,000/well in 4 uL of assay medium into white solid 1,536-well tissue culture plates (Greiner Bio-One North America Inc. Monroe, NC) using a Multidrop Combi (Thermo Scientific, Waltham, MA) dispenser. After incubation at 37 C and 5% CO2 for an overnight, 23 nL of compounds dissolved in DMSO, positive control or DMSO only were transferred by a Pintool station (Kalypsys, San Diego, CA). One ul of 1 uM (final concentration) of Retinol was added right after the compound addition by using a Flying Reagent Dispenser (FRD) (Aurora Discovery, San Diego, CA). After 6 hr incubation at 37 C and 5% CO2, 5 uL of CellTiter-Glo reagent (Promega Corporation, Madison, WI) was added to each assay plate using an FRD. Luminescence was quantified on a ViewLux plate reader (PerkinElmer, Waltham, MA) after 30 min incubation at room temperature.", "values": [
      {"smiles": "CC(C)C(=O)C(C)C", "activity change, negative = cytotoxicity": "-1.81%"},
      {"smiles": "NCc1cccc(C2CCN(C(=O)c3ccc(C#Cc4ccccc4F)o3)CC2)c1", "Potency": "68.6 µM (active)"},
      {"smiles": "CC1CCC(C(C)(C)O)CC1", "note": "(stereo not given)", "activity change, negative = cytotoxicity": "-0.0141%"},
      {"smiles": "SC1CCCCC1", "activity change, negative = cytotoxicity": "0.452%"},
      {"smiles": "[Cl][Dy]([Cl])[Cl]", "activity change, negative = cytotoxicity": "-1.89%"},
      {"smiles": "Clc1ccc2c(Cl)ccnc2c1", "activity change, negative = cytotoxicity": "1.55%"},
      {"smiles": "Cc1cccc2c1ccc1ccccc12", "activity change, negative = cytotoxicity": "-4.5%"},
      {"smiles": "Nc1ccc2c(S(=O)(=O)O)cccc2c1S(=O)(=O)O", "activity change, negative = cytotoxicity": "-0.0865% [at 42.5 µM]"},
      {"smiles": "CCC1(C)C(=O)N(Cl)C(=O)N1Cl", "note": "(stereo not given)", "activity change, negative = cytotoxicity": "1.93%"},
      {"smiles": "CCNc1nc(NC(C)(C)C)nc(OC)n1", "activity change, negative = cytotoxicity": "6.7%"},
      {"smiles": "CCOC(=O)[C@H](O)[C@@H](O)C(=O)OCC", "activity change, negative = cytotoxicity": "0.818%"},
      {"smiles": "CC/C=C(\\C)C=O", "activity change, negative = cytotoxicity": "-0.779%"},
      {"smiles": "CCC(=O)OC/C=C(\\C)CCC=C(C)C", "activity change, negative = cytotoxicity": "-0.289%"},
      {"smiles": "CCc1c(C)cc(N)c(CC)c1N", "activity change, negative = cytotoxicity": "-0.317%"},
      {"smiles": "C=COCCCC", "activity change, negative = cytotoxicity": "-0.0564%"},
      {"smiles": "Cc1ccc(Cl)c(N)c1Cl", "activity change, negative = cytotoxicity": "-9.72%"},
      {"smiles": "CC1(C)[C@H](C(=O)OCc2cccc(Oc3ccccc3)c2)[C@@H]1C=C(Cl)Cl", "activity change, negative = cytotoxicity": "0.0659%"},
      {"smiles": "Oc1cccc2c(O)cccc12", "activity change, negative = cytotoxicity": "-0.155%"},
      {"smiles": "c1ccc(C[P+](c2ccccc2)(c2ccccc2)c2ccccc2)cc1", "activity change, negative = cytotoxicity": "0.33%"},
      {"smiles": "COc1cc(C(C)C)ccc1C", "activity change, negative = cytotoxicity": "-0.431% [at 19 µM]"},
      {"smiles": "Nc1c(Br)cc([N+](=O)[O-])cc1Br", "activity change, negative = cytotoxicity": "1.49%"},
      {"smiles": "C/C=C/C(=O)C1=C(C)C=CCC1(C)C", "activity change, negative = cytotoxicity": "-0.428%"},
      {"smiles": "Brc1cc(Br)cc(Br)c1", "activity change, negative = cytotoxicity": "0.774%"},
      {"smiles": "Nc1cccnc1N", "activity change, negative = cytotoxicity": "-0.0513%"},
      {"smiles": "CC1=CC[C@@H](C(C)(C)O)CC1", "activity change, negative = cytotoxicity": "1.23%"},
      {"smiles": "O=C(c1ccccc1)c1ccc(Cl)cc1", "activity change, negative = cytotoxicity": "-11.4%"},
      {"smiles": "CN(C[C@@H](CC[N+]12CCC(C3CCCCC3)(CC1)CC2)c1ccc(Cl)c(Cl)c1)C(=O)c1cc(C(F)(F)F)cc(C(F)(F)F)c1", "Potency": "54.5 µM (active)"},
      {"smiles": "C/C=C/C(=O)OCC(C)C", "activity change, negative = cytotoxicity": "-0.197%"},
      {"smiles": "CCSCC", "activity change, negative = cytotoxicity": "0.179%"},
      {"smiles": "CCN(CC)c1ccc2c(c1)Oc1cc(N(CC)CC)ccc1C21OC(=O)c2ccccc21", "Potency": "11.9 µM (active)"},
      {"smiles": "C=CC(=O)OCCOC1C2CCC1C1CC=CC12", "note": "(stereo not given)", "activity change, negative = cytotoxicity": "-0.0183% [at 19 µM]"},
      {"smiles": "CC(C)(C)c1cc(CCC(=O)OCCSCCOC(=O)CCc2cc(C(C)(C)C)c(O)c(C(C)(C)C)c2)cc(C(C)(C)C)c1O", "activity change, negative = cytotoxicity": "-2.64% [at 42.5 µM]"},
      {"smiles": "CCc1cccc(C)c1N(C(=O)CS(=O)(=O)O)C(C)COC", "note": "(stereo not given)", "activity change, negative = cytotoxicity": "0.398%"},
      {"smiles": "CCCCCCCCCCCCS(=O)(=O)Cl", "activity change, negative = cytotoxicity": "0.197% [at 19 µM]"},
      {"smiles": "COc1cc([C@@H]2c3cc4c(cc3[C@@H](O[C@@H]3O[C@@H]5CO[C@@H](C)O[C@H]5[C@H](O)[C@H]3O)[C@H]3COC(=O)[C@H]23)OCO4)cc(OC)c1O", "activity change, negative = cytotoxicity": "0.567%"},
      {"smiles": "CC(C)(C)C1=CC(=O)C(C(C)(C)C)=CC1=O", "activity change, negative = cytotoxicity": "10.1% [at 42.5 µM]"},
      {"smiles": "O=C1OC2(c3ccccc31)c1ccc(O)c(Br)c1Oc1c2ccc(O)c1Br", "activity change, negative = cytotoxicity": "-9.19%"},
      {"smiles": "CCCCCCCC/C=C\\CCCCCCCC(=O)N(CCO)CCO", "activity change, negative = cytotoxicity": "-4.59%"},
      {"smiles": "O=C(CCN1CCC(c2ccccc2)C1)c1ccc2c(c1)OCCO2", "note": "(stereo not given)", "activity change, negative = cytotoxicity": "10.7% [at 42.5 µM]"},
      {"smiles": "CCCCCCCCCC[N+](C)(CCCCCCCCCC)CCC[Si](OC)(OC)OC", "Potency": "30.6 µM (active)"}
    ]}
  ]
}
